From PubChem
D3 ag: qHTS of D3 Dopamine Receptor Agonist: qHTS | max activation, % | 410,000 tested, 0.58% active | AID 652048, 2013 | D(3) dopamine receptor (Homo sapiens), P35462 | D3R DiscoveRx beta-arrestin cells, luminescence, 90 min; in the data active means max activation above about 30%; further: 0% is about no effect
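Agonist-mode cell screen: cells plated at 1500/well and incubated overnight at 37 °C, then exposed to library compounds for 90 min at 37 °C. Detection reagent was added for 30–60 min at room temperature, and luminescence was read.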
DT40 TDP1 CPT: qHTS for Inhibitors of human tyrosyl-DNA phosphodiesterase 1 (TDP1): qHTS in cells in presence of CPT; chicken DT40 Tdp1-/-;hTDP1 cells + 20 nM CPT, ATP luminescence, 48 h; Potency, µM (titrated, usually from 46.2 µM), for the others: at the highest dose activity change, negative = growth inhibition, hits mostly inhibitors; 420,000 tested, 12% active; AID 686979, 2013; further: potency means the concentration at half of the fitted maximal effect; on the % scale 0 is the no-effect control and ±100 the full control effect; nearly all actives have a fitted effect of over 55% in size
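Chicken DT40 Tdp1-/- cells complemented with human TDP1, 400 cells/well, exposed to compounds plus 20 nM camptothecin for at least 48 h at 37 C; viability read as ATP content by CellTiter-Glo luminescence.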
ClpP mod: qHTS Assay for Activators of ClpP; AID 651965, 2013; purified B. subtilis ClpP, FRET peptide cleavage, 20 min; 340,000 tested, 1.9% active; Potency, µM (top dose mostly 57.5 µM), for inactives: at the highest dose activity change, negative = active; active means well fitted falling curve with a large enough effect; inconclusive means small, poorly fitted or top-dose-only effect; inactive means no such curve, though single readings can be large or run the other way; further: potency means the concentration at half of the fitted maximal effect; the source files actives as falling curves though it sought activators and does not explain the sign; nearly all actives have a fitted effect of over 65% in size
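ClpP 10 microg/mL final, pH 8 Tris/KCl buffer with BSA, glycerol, Tween-20; compound pinned in; FRET-FV substrate; RT 20 min; Ex320/Em430; ΔFRET vs ADEP 5.8 microM, DMSO, no enzyme.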
IL-1B inflam inh: qHTS for Inhibitors of Inflammasome Signaling: IL-1-beta AlphaLISA Primary Screen | 360,000 tested, 4.7% active | THP-1 LPS/ATP IL-1B secretion, AlphaLISA, 16 h; stronger effect = lower value | activity change, % at 57.5 µM; in the data active means activity change below about -50%; inconclusive means mostly about -30% to -49%; further: on the % scale 0 is the no-effect control and ±100 the full control effect
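THP-1 cells pretreated 1 hr with compounds (up to 57.5 uM final), then stimulated with LPS (250 ng/mL final) plus ATP (1.25 mM final); secreted IL-1B measured by AlphaLISA after 16 hr, decreased signal indicating inhibition.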
TDP1 cell noCPT: qHTS for Inhibitors of human tyrosyl-DNA phosphodiesterase 1 (TDP1): qHTS in cells in absence of CPT; 420,000 tested, 15% active; Potency, µM (top dose mostly 46.2 µM), for the others: top-dose activity change, negative = growth inhibition, most hits filed as inhibitors; DT40 Tdp1-/- hTDP1 cells, no CPT, ATP luminescence, 48 h; further: potency means the concentration at half of the fitted maximal effect; on the % scale 0 is the no-effect control and ±100 the full control effect; nearly all actives have a fitted effect of over 55% in size
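Luminescent ATP content (CellTiter-Glo) served as the growth readout. Knockout chicken DT40 cells expressing human TDP1 were exposed to compounds without camptothecin for a minimum 48 hr at 37 °C.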
DRD3 antagonist: qHTS of D3 Dopamine Receptor Antagonist: qHTS; max response, negative = inhibition, %; D(3) dopamine receptor (Homo sapiens), P35462; D3R cells, DiscoveRx beta-arrestin luminescence, antagonist mode; stronger effect = lower value; 360,000 tested, 2.5% active; in the data active means max response below about -50%; inconclusive means no clear call, values can overlap the other calls; further: on the % scale 0 is the no-effect control and ±100 the full control effect
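Cells expressing the human receptor were seeded at 1500 cells/well, incubated overnight at 37 degrees C in 5% CO2, then exposed to library compounds with dopamine controls for 90 minutes at 37 degrees C before luminescent detection.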
ClpP inh valid: qHTS Assay for Activators of ClpP: Hit Validation of Inhibitors; shares compounds with ClpP mod; purified B. subtilis ClpP, FRET-FV substrate cleavage, 20 min; Potency, µM (highest dose often 57.5 µM), inactives show at the top dose activity change, negative = inhibition, actives largely listed as inhibitors; 470 tested, 40% active; AID 743245, 2014; further: potency means the concentration at half of the fitted maximal effect; on the % scale 0 is the no-effect control and ±100 the full control effect; nearly all actives have a fitted effect of over 70% in size
* = called active by the depositor; i = inactive; u = inconclusive; x = no result given; [ ] = dose if it differs, or a comment. This is a sample that favours compounds with a hit; in the whole collection about 21% have one here. Unless noted, the call rests on the fitted dose curve; in most records, active means well fitted inhibition curve with a large enough effect; inconclusive means small, poorly fitted or top-dose-only effect; inactive means flat fitted curve, though single readings scatter.

SMILES | D3 ag | DT40 TDP1 CPT | ClpP mod | IL-1B inflam inh | TDP1 cell noCPT | DRD3 antagonist | ClpP inh valid
CCc1cccc(Nc2nn3c(=O)c4ccccc4nc3s2)c1 | x | x | x | x | x | x | -11.6%
O=C(CN1CCN(Cc2ccccc2)CC1)NCCc1ccccc1 | -7.3 | -10.7% | 6.31µM* | -2.6 | -13.5% | -9.3 | 0.6%
CC1(C)OC(=O)C(=CNc2cccc(O)c2)C(=O)O1 | -0.8 | 0.5% | -1.2% | -7.5 | 5.6% | 6.3 | x
COc1cccc(CNC(=O)Cn2c(SCC(=O)Nc3ccc(F)cc3)nc3ccccc32)c1 | -0.8 | u | -0.2% | x | u | x | x
Cc1cc(C)n(/N=C/c2ccccc2O)c(=O)c1 | 6.8 | 8.0% | x | -0.3 | 0.0% | 3.1 | x
CCOC(=O)N1CCC(N(C(=O)Nc2ccccc2)C(C)CC)CC1 (centres undefined) | -6.6 | u | -1.3% | 4.8 | u | -15.4 | x
COc1ccc(C(=O)O)cc1S(=O)(=O)Nc1ccc2cn[nH]c2c1 | 1.3 | 1.5% | 1.4% | 13.7 | -1.4% | 8.9 | x
CC1(C)Cc2nc3oc4c(NCc5ccccc5)ncnc4c3cc2CO1 | 8.2 | u | 2.82µM* | 69.4 | u | 21.6 | 9.68µM*
COc1ccccc1NC(=O)c1ccc(COc2ccc3c(c2)CCC3)cc1 | -1.4 | -5.2% | 218.7% | -7.2 | -17.5% | -15.3 | -19.2%
O=C(Nc1ccc(F)cc1)c1sc2cc(C(F)(F)F)cnc2c1-c1cccs1 | -0.4 | u | 63.0% | -14.0 | 18.4µM* | 2.5 | -13.6%
CCOc1ccccc1CNC(=O)c1cnc2sc(N3CCCCCC3)nn2c1=O | 6.7 | u | 3.16µM* | x | u | x | -4.9%
COc1ccccc1CNC(=O)c1ccc(Nc2nc3ccccc3n3nnnc23)cc1 | 10.8 | u | i | x | u | x | 15.3µM*
CC(C)COc1ccc(C(=O)Nc2cc(S(=O)(=O)N3CCOCC3)ccc2N2CCCC2)cc1 | 2.8 | 16.4µM* | 47.5% | 2.5 | 25.9µM* | 6.7 | -11.4%
COc1ccc(OC(=O)/C=C/c2ccc([N+](=O)[O-])cc2)cc1 | 5.0 | -16.9% | x | 22.0 | u | 5.9 | x
CCCc1cc(=O)oc2cc(C)cc(OCc3nn[nH]n3)c12 | 5.7 | 6.6% | 8.91µM* | 17.9 | 4.1% | 23.1 | 34.3µM*
COc1ccc(Oc2ncc3nc(-c4cccc(C#N)c4)c(=O)n(Cc4cccc(OC)c4)c3n2)cc1 | x | 1.7% | x | x | -93.0% | x | x
COc1cc(C(=O)Oc2ccc3c(OC)c4ccoc4nc3c2OC)cc(OC)c1OC | x | -8.8%[9.04 µM] | x | x | 4.8%[9.04 µM] | x | x
CCOc1ccccc1CNC(=O)c1cnc2sc(N3CCOCC3)nn2c1=O | 8.9 | -0.6% | 2.82µM* | x | -13.0% | x | 0.0%
CN(C)CCOC1c2ccccc2CCc2ccc3ccccc3c21 (centres undefined) | -36.0 | u | 44.7% | -85.7* | 20.6µM* | u | -0.5%
Cc1cccc(C(=O)N2CCN(c3ncnc4c3cnn4-c3ccccc3)CC2)c1 | 8.2 | u | 116.3% | -56.6* | u | 19.8 | -5.1%
CC1(C(=O)N(CC(=O)NC2CCCC2)Cc2ccco2)CC(=O)N=C2C=CC=CN21 (centres undefined) | 9.7 | 0.5% | 3.16µM* | 7.3 | 11.3% | 5.3 | 17.2µM*
COc1ccccc1N1C(=O)C2C(C(=O)c3ccccc3)=NN(c3ccccc3OC)C2C1=O (centres undefined) | 3.7 | 4.8% | -1.4% | 16.3 | 0.5% | -5.9 | x
CC(C)(C)OC(=O)C[C@H]1C/C=C\C[C@H](CC(=O)N(CCO)Cc2ccccc2)C(=O)N[C@@H](c2ccccc2)COC1=O | -0.6 | u | -3.0% | -17.2 | u | 34.2 | x
N=C(N)SCc1ccccn1 | -4.0 | u | 0.5% | -11.5 | -28.6% | -10.7 | x
COc1ccccc1/C=N/NS(=O)(=O)c1ccccc1 | 0.7 | -18.8% | -1.3% | 23.3 | -28.8% | 3.7 | x
SMILES | D3 ag | DT40 TDP1 CPT | ClpP mod | IL-1B inflam inh | TDP1 cell noCPT | DRD3 antagonist | ClpP inh valid
COc1ccccc1OCCNC(=O)c1ccc2c(c1)OCCO2 | -5.5 | -17.4% | 7.94µM* | -3.3 | u | -18.1 | -1.4%
O=c1cc(-c2ccccc2)oc2c1ccc1ccccc12 | x | 14.2% | x | x | u | x | x
Cc1ccc(C)c2[nH]c(=O)c(CN(CCCN(C)C)C(=O)NCc3ccccc3)cc12 | -9.8 | u | 3.55µM* | u | 23.1µM* | 60.2 | u
O=C(Nc1ccc2nn(-c3ccccc3)nc2c1)c1ccc(-c2cccc(Cl)c2)o1 | 15.6 | -25.1% | 58.7% | x | u | x | -17.0%
COc1ccc(C(=O)Nc2ccc(N3CCOCC3)cc2)cc1S(=O)(=O)NC1CCCC1 | 2.5 | -0.7% | 8.91µM* | -10.3 | -5.2% | 3.3 | -0.5%
COCCNC(=O)CCCn1c(SCC(=O)c2ccc(Br)cc2)nc2c(sc3ccccc32)c1=O | -8.0 | -5.4% | -5.3% | x | -2.5% | x | x
CCc1cccc2c(C(=O)C(NCCCOC)c3ccccc3)c[nH]c12 (centres undefined) | -17.1 | u | x | -3.0 | u | u | x
O=C(Nc1cccc(-c2nc3ccccc3o2)c1)c1ccc(-c2ccc(Br)cc2)o1 | 5.7 | u | 3.98µM* | x | 10.3µM* | x | 11.2%
CCCNC(=O)c1cnc2sc(N3CCCCCC3)nn2c1=O | 7.8 | -23.0% | 3.16µM* | x | u | x | 1.1%
Cc1ccc2c(c1C)NC(=O)C2(O)CC(=O)c1ccc2c(c1)OCO2 (centres undefined) | -10.7 | -17.4% | -3.7% | 22.9 | -11.3% | 7.0 | x
O=C(Nc1ccc2ccccc2n1)C1CCCCC1 | 4.9 | -24.3% | x | -16.2 | u | -6.7 | x
CC(NC(=O)c1cc(-c2ccc3c(c2)OCO3)nc2ccccc12)C(C)(C)C (centres undefined) | -3.6 | u | 39.6% | 1.7 | u | 2.4 | 24.3µM*
COc1ccc(OC)c(NC(=O)c2cc3c(Cl)nc4ccccc4c3s2)c1 | 7.1 | u | 54.3% | -4.4 | u | -11.2 | -26.3%
